The whole screen tested about 5,500 compounds, of which about 2,000 (36%) were called active. Another 18% or so got no clear call; they are omitted. Cut-off read from the data, not from the text of the source: active = normalized growth mostly below about 0.91 (no sharp cut-off); inconclusive = no clear call, values can overlap the other calls; inactive = mostly above about 0.92. This is one part of the list.
Experiment: chemical genetic growth profiling, strain panel (AID 1159580);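 note: tested at 20 µM; growth read once vehicle control cultures reached saturation at 30 °C; 1 = growth at the plate median or of vehicle wells; lower values mean less growth of the strain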
Conditions: growth OD

Measured: normalized growth

Cc1cccc(Nc2ccncc2S(=O)(=O)NC(=O)NC(C)C)c1
inactive: S. cerevisiae deletion strains, locus YAL013W, strain DEP1, hits give low values 1.01 | S. cerevisiae deletion strains, locus YBR021W, strain FUR4, hits give low values 1.02 | S. cerevisiae deletion strains, locus YBR229C, strain ROT2, hits give low values 1.01 | S. cerevisiae deletion strains, locus YCL029C, strain bik1, hits give low values 1.02 | S. cerevisiae deletion strains, locus YDL035C, strain GPR1, hits give low values 1.02 | S. cerevisiae deletion strains, locus YDL074C, strain BRE1, hits give low values 1.01 | S. cerevisiae deletion strains, locus YDL101C, strain DUN1, hits give low values 1.02 | S. cerevisiae deletion strains, locus YDL134C, strain PPH21, hits give low values 1 | S. cerevisiae deletion strains, locus YDL185W, strain tfp1, hits give low values 1.02 | S. cerevisiae deletion strains, locus YDL192W, strain arf1, hits give low values 1.03 | S. cerevisiae deletion strains, locus YDR101C, strain arx1, hits give low values 1.02 | S. cerevisiae deletion strains, locus YDR150W, strain NUM1, hits give low values 1.02 | S. cerevisiae deletion strains, locus YDR162C, strain NBP2, hits give low values 1.01 | S. cerevisiae deletion strains, locus YDR318W, strain mcm21, hits give low values 1.03 | S. cerevisiae deletion strains, locus YDR388W, hits give low values 1.02 | S. cerevisiae deletion strains, locus YDR502C, strain sam2, hits give low values 1.02 | S. cerevisiae deletion strains, locus YEL061C, strain CIN8, hits give low values 1.01 | S. cerevisiae deletion strains, locus YER110C, hits give low values 1.03 | S. cerevisiae deletion strains, locus YER155C, strain BEM2, hits give low values 0.999 | S. cerevisiae deletion strains, locus YER167W, strain BCK2, hits give low values 1.01 | S. cerevisiae deletion strains, locus YGL078C, strain dbp3, hits give low values 1.02 | S. cerevisiae deletion strains, locus YGL086W, strain mad1, hits give low values 1.02 | S. cerevisiae deletion strains, locus YGL248W, strain PDE1, hits give low values 1.01 | S. cerevisiae deletion strains, locus YGR078C, strain PAC10, hits give low values 1.05 | S. cerevisiae deletion strains, locus YGR135W, strain pre9, hits give low values 1.01 | S. cerevisiae deletion strains, locus YGR229C, strain SMI1, hits give low values 1.04 | S. cerevisiae deletion strains, locus YGR252W, strain gcn5, hits give low values 1.08 | S. cerevisiae deletion strains, locus YHR030C, strain SLT2, hits give low values 1.01 | S. cerevisiae deletion strains, locus YHR079C, strain IRE1 (second series), hits give low values 1.01 | S. cerevisiae deletion strains, locus YHR094C, strain hxt1, hits give low values 1.02 | S. cerevisiae deletion strains, locus YHR129C, strain ARP1, hits give low values 1 | S. cerevisiae deletion strains, locus YHR200W, strain rpn10, hits give low values 1.03 | S. cerevisiae deletion strains, locus YIL066C, strain RNR3, hits give low values 1.04 | S. cerevisiae deletion strains, locus YIL125W, strain kgd1, hits give low values 1.01 | S. cerevisiae deletion strains, locus YIR030C, strain dcg1, hits give low values 1.02 | S. cerevisiae deletion strains, locus YJL095W, strain BCK1, hits give low values 1.02 | S. cerevisiae deletion strains, locus YJL134W, strain LCB3, hits give low values 1.01 | S. cerevisiae deletion strains, locus YJL168C, strain set2, hits give low values 1.02 | S. cerevisiae deletion strains, locus YJL187C, strain SWE1 (second series), hits give low values 1.02 | S. cerevisiae deletion strains, locus YJR043C, strain POL32, hits give low values 1.04 | S. cerevisiae deletion strains, locus YJR075W, strain HOC1, hits give low values 1.01 | S. cerevisiae deletion strains, locus YKL009W, strain mrt4, hits give low values 1.01 | S. cerevisiae deletion strains, locus YKL068W, hits give low values 1.01 | S. cerevisiae deletion strains, locus YKL085W, strain MDH1 (second series), hits give low values 0.986 | S. cerevisiae deletion strains, locus YKL085W, strain MDH1, hits give low values 0.986 | S. cerevisiae deletion strains, locus YKL190W, strain CNB1, hits give low values 1.03 | S. cerevisiae deletion strains, locus YKR001C, strain vps1, hits give low values 1.03 | S. cerevisiae deletion strains, locus YLR039C, strain RIC1, hits give low values 1.04 | S. cerevisiae deletion strains, locus YLR058C, strain SHM2, hits give low values 1.01 | S. cerevisiae deletion strains, locus YLR102C, strain apc9, hits give low values 1.02 | S. cerevisiae deletion strains, locus YLR262C, strain YPT6, hits give low values 1.03 | S. cerevisiae deletion strains, locus YLR268W, strain sec22, hits give low values 1.02 | S. cerevisiae deletion strains, locus YLR330W, strain CHS5, hits give low values 1.01 | S. cerevisiae deletion strains, locus YLR342W, strain FKS1 (second series), hits give low values 1.06 | S. cerevisiae deletion strains, locus YLR371W, strain rom2, hits give low values 1.03 | S. cerevisiae deletion strains, locus YLR418C, strain cdc73, hits give low values 1.01 | S. cerevisiae deletion strains, locus YML016C, strain PPZ1, hits give low values 1.01 | S. cerevisiae deletion strains, locus YML032C, strain rad52, hits give low values 1.03 | S. cerevisiae deletion strains, locus YML124C, strain tub3, hits give low values 1.02 | S. cerevisiae deletion strains, locus YMR078C, strain ctf18, hits give low values 1.03 | S. cerevisiae deletion strains, locus YMR223W, strain ubp8, hits give low values 1.03 | S. cerevisiae deletion strains, locus YMR263W, strain SAP30, hits give low values 1.02 | S. cerevisiae deletion strains, locus YMR307W, strain GAS1, hits give low values 1.05 | S. cerevisiae deletion strains, locus YNL067W, strain RPL9B, hits give low values 1.01 | S. cerevisiae deletion strains, locus YNL128W, strain TEP1, hits give low values 1.02 | S. cerevisiae deletion strains, locus YNL153C, strain GIM3, hits give low values 1 | S. cerevisiae deletion strains, locus YNL233W, strain BNI4, hits give low values 1 | S. cerevisiae deletion strains, locus YNL250W, strain rad50, hits give low values 1.02 | S. cerevisiae deletion strains, locus YNL271C, strain bni1, hits give low values 1.02 | S. cerevisiae deletion strains, locus YNL298W, strain CLA4, hits give low values 1.02 | S. cerevisiae deletion strains, locus YNL307C, strain MCK1, hits give low values 1.03 | S. cerevisiae deletion strains, locus YNL322C, strain KRE1, hits give low values 1.02 | S. cerevisiae deletion strains, locus YNR052C, strain pop2, hits give low values 1.03 | S. cerevisiae deletion strains, locus YOL006C, strain TOP1, hits give low values 1 | S. cerevisiae deletion strains, locus YOL012C, strain htz1 0.913 | S. cerevisiae deletion strains, locus YOL147C, strain pex11, hits give low values 1.02 | S. cerevisiae deletion strains, locus YOR061W, strain CKA2, hits give low values 1.01 | S. cerevisiae deletion strains, locus YOR069W, strain VPS5, hits give low values 1 | S. cerevisiae deletion strains, locus YOR136W, strain idh2, hits give low values 1.03 | S. cerevisiae deletion strains, locus YOR144C, strain elg1, hits give low values 1.03 | S. cerevisiae deletion strains, locus YOR184W, strain ser1, hits give low values 1.03 | S. cerevisiae deletion strains, locus YOR316C, strain cot1, hits give low values 1.02 | S. cerevisiae deletion strains, locus YPL055C, strain LGE1, hits give low values 1.04 | S. cerevisiae deletion strains, locus YPL241C, strain CIN2, hits give low values 1.03 | S. cerevisiae deletion strains, locus YPR119W, strain clb2, hits give low values 1.02 | S. cerevisiae deletion strains, locus YPR141C, strain kar3, hits give low values 1.02 | S. cerevisiae deletion strains, locus YPR163C, strain tif3, hits give low values 1.03 | S. cerevisiae deletion strains, locus YPR167C, strain met16, hits give low values 1.01 | S. cerevisiae deletion strains, strain wtn01, hits give low values 1 | S. cerevisiae strains, strain wild type, hits give low values 1.04
